Assay results: the supplement of paper PMC8728848
The entries come from a sample that favours the strongest signals as a whole.

Assays:
Assay in all cases: glycan array binding signal (z-score within array); higher = stronger binding
Details in all cases: glycan notation: IUPAC condensed, linker removed
[1] = biological target: Fuc(a1-2)Gal(b1-3)GalNAc
Outline: (§1)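 Glycan array binding is given as a within-array Z-score, which can be read as non-binding when negative. The arrays, 3228 of them, came from the Consortium for Functional Glycomics database and were retained only where the protein sequence was available. Z-scores were averaged across arrays of the same protein sequence at different concentrations or buffers and across linkers.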

[2] = biological target: Fuc(a1-2)Gal(b1-3)GlcNAc(b1-2)Man(a1-3)[Fuc(a1-2)Gal(b1-3)GlcNAc(b1-2)Man(a1-6)]Man(b1-4)GlcNAc(b1-4)GlcNAc
Outline: as §1

[3] = biological target: Fuc(a1-2)Gal(b1-4)GlcNAc(b1-2)[Fuc(a1-2)Gal(b1-4)GlcNAc(b1-4)]Man(a1-3)[Fuc(a1-2)Gal(b1-4)GlcNAc(b1-2)Man(a1-6)]Man(b1-4)GlcNAc(b1-4)GlcNAc
Outline: as §1

[4] = biological target: Fuc(a1-2)[Gal(a1-3)]Gal(b1-4)Glc
Outline: as §1

[5] = biological target: Fuc(a1-2)[Gal(a1-3)]Gal(b1-4)GlcNAc(b1-2)Man(a1-3)[Fuc(a1-2)[Gal(a1-3)]Gal(b1-4)GlcNAc(b1-2)Man(a1-6)]Man(b1-4)GlcNAc(b1-4)GlcNAc
Outline: as §1

[6] = biological target: Fuc(a1-2)[Gal(a1-3)]Gal(b1-4)[Fuc(a1-3)]GlcNAc
Outline: as §1

[7] = biological target: Fuc(a1-2)[GalNAc(a1-3)]Gal(b1-3)GlcNAc(b1-2)Man(a1-3)[Fuc(a1-2)[GalNAc(a1-3)]Gal(b1-3)GlcNAc(b1-2)Man(a1-6)]Man(b1-4)GlcNAc(b1-4)[Fuc(a1-6)]GlcNAc
Outline: as §1

[8] = biological target: Fuc(a1-2)[GalNAc(a1-3)]Gal(b1-4)GlcNAc(b1-2)Man(a1-3)[Fuc(a1-2)[GalNAc(a1-3)]Gal(b1-4)GlcNAc(b1-2)Man(a1-6)]Man(b1-4)GlcNAc(b1-4)GlcNAc
Outline: as §1

[9] = biological target: Fuc(a1-2)[GalNAc(a1-3)]Gal(b1-4)GlcNAc(b1-3)Gal(b1-4)GlcNAc
Outline: as §1

[10] = biological target: Fuc(a1-2)[GalNAc(a1-3)]Gal(b1-4)GlcNAc(b1-3)Gal(b1-4)GlcNAc(b1-3)Gal(b1-4)GlcNAc
Outline: as §1

[11] = biological target: Fuc(a1-3)[Gal(b1-4)]GlcNAc(b1-2)Man(a1-6)[Gal(b1-4)GlcNAc(b1-2)Man(a1-3)]Man(b1-4)GlcNAc(b1-4)GlcNAc
Outline: as §1

[12] = biological target: Gal(a1-3)Gal
Outline: as §1

[13] = biological target: Gal(a1-3)Gal(b1-4)[Fuc(a1-3)]GlcNAc(b1-2)Man(a1-3)[Gal(a1-3)Gal(b1-4)[Fuc(a1-3)]GlcNAc(b1-2)Man(a1-6)]Man(b1-4)GlcNAc(b1-4)GlcNAc
Outline: as §1

[14] = biological target: Gal(b1-2)Gal
Outline: as §1

[15] = biological target: Gal(b1-3)GalNAc(a1-3)[Fuc(a1-2)]Gal(b1-4)GlcNAc
Outline: as §1

[16] = biological target: Gal(b1-3)GlcNAc
Outline: as §1

[17] = biological target: Gal(b1-3)GlcNAc(b1-2)Man(a1-3)[Gal(b1-3)GlcNAc(b1-2)Man(a1-6)]Man(b1-4)GlcNAc(b1-4)[Fuc(a1-6)]GlcNAc
Outline: as §1

[18] = biological target: Gal(b1-3)GlcNAc(b1-3)Gal(b1-4)Glc
Outline: as §1

[19] = biological target: Gal(b1-3)GlcNAc(b1-3)GalNAc
Outline: as §1

[20] = biological target: Gal(b1-4)Gal
Outline: as §1

[21] = biological target: Gal(b1-4)GlcNAc(b1-2)Man(a1-3)[Man(a1-6)]Man(b1-4)GlcNAc(b1-4)GlcNAc
Outline: as §1

[22] = biological target: Gal(b1-4)GlcNAc(b1-2)[Gal(b1-4)GlcNAc(b1-6)]Man(a1-6)[GlcNAc(b1-4)][Gal(b1-4)GlcNAc(b1-2)Man(a1-3)]Man(b1-4)GlcNAc(b1-4)GlcNAc
Outline: as §1

[23] = biological target: Gal(b1-4)GlcNAc(b1-3)Gal(b1-3)GlcNAc
Outline: as §1

[24] = biological target: Gal(b1-4)GlcNAc(b1-3)Gal(b1-4)Glc
Outline: as §1

[25] = biological target: Gal3S6S(b1-4)GlcNAc6S
Outline: as §1

[26] = biological target: Gal6S(b1-4)Glc6S
Outline: as §1

[27] = biological target: Gal6S(b1-4)GlcNAc
Outline: as §1

[28] = biological target: GalNAc6S(b1-4)GlcNAc
Outline: as §1

[29] = biological target: Glc(a1-6)Glc(a1-6)Glc(a1-6)Glc
Outline: as §1

[30] = biological target: Glc(b1-4)Glc
Outline: as §1

[31] = biological target: Glc(b1-6)Glc
Outline: as §1

[32] = biological target: GlcA(b1-3)Gal
Outline: as §1

[33] = biological target: GlcNAc(b1-3)[GlcNAc(b1-4)][GlcNAc(b1-6)]GlcNAc
Outline: as §1

[34] = biological target: GlcNAc6S(b1-3)Gal(b1-4)GlcNAc
Outline: as §1

[35] = biological target: Man(a1-3)[Man(a1-6)]Man(a1-6)[Man(a1-2)Man(a1-3)]Man(b1-4)GlcNAc(b1-4)GlcNAc
Outline: as §1

[36] = biological target: Man(a1-3)[Man(a1-6)]Man(a1-6)[Man(a1-3)]Man
Outline: as §1

[37] = biological target: Man(a1-3)[Man(a1-6)]Man(a1-6)[Man(a1-3)]Man(b1-4)GlcNAc(b1-4)GlcNAc
Outline: as §1

[38] = biological target: Neu5Ac(a2-3)Gal(b1-3)GlcNAc6S
Outline: as §1

[39] = biological target: Neu5Ac(a2-3)Gal(b1-4)GlcNAc(b1-2)Man(a1-3)[GlcNAc(b1-2)Man(b1-4)GlcNAc(b1-2)Man(a1-6)]Man(b1-4)GlcNAc(b1-4)GlcNAc
Outline: as §1

[40] = biological target: Neu5Ac(a2-3)Gal(b1-4)GlcNAc(b1-2)Man(a1-3)[Neu5Ac(a2-6)Gal(b1-4)GlcNAc(b1-2)Man(a1-6)]Man(b1-4)GlcNAc(b1-4)GlcNAc
Outline: as §1

[41] = biological target: Neu5Ac(a2-3)Gal(b1-4)GlcNAc(b1-3)Gal(b1-4)GlcNAc
Outline: as §1

[42] = biological target: Neu5Ac(a2-3)Gal(b1-4)[Fuc(a1-3)]GlcNAc(b1-3)Gal
Outline: as §1

[43] = biological target: Neu5Ac(a2-3)Gal(b1-4)[Fuc(a1-3)]GlcNAc6S
Outline: as §1

[44] = biological target: Neu5Ac(a2-3)GalNAc
Outline: as §1

[45] = biological target: Neu5Ac(a2-6)Gal(b1-4)GlcNAc(b1-2)Man(a1-3)[Gal(b1-4)GlcNAc(b1-2)Man(a1-6)]Man(b1-4)GlcNAc(b1-4)GlcNAc
Outline: as §1

[46] = biological target: Neu5Ac(a2-8)Neu5Ac(a2-8)Neu5Ac(a2-3)[GalNAc(b1-4)]Gal(b1-4)Glc
Outline: as §1

[47] = biological target: Neu5Gc(a2-3)Gal(b1-3)[Fuc(a1-4)]GlcNAc
Outline: as §1

[48] = biological target: Neu5Gc(b2-6)Gal(b1-4)GlcNAc
Outline: as §1

B1: Gal 8 (Homo sapiens), O00214_1 (protein)
chain: MMLSLNNLQNIIYNPVIPFVGTIPDQLDPGTLIVIRGHVPSDADRFQVDLQNGSSMKPRADVAFHFNPRFKRAGCIVCNTLINEKWGREEITYDTPFKREKSFEIVIMVLKDKFQVAVNGKHTLLYGHRIGPEKIDTLGIYGKVNIHSIGFSFSSDLQSTQASSLELTEISRENVPKSGTPQLRLPFAARLNTPMGPGRTVVVKGEVNANAKSFNVDLLAGKSKDIALHLNPRLNIKAFVRNSFLQESWGEEERNITSFPFSPGMYFEMIIYCDVREFKVAVNGVHSLEYKHRFKELSSIDTLEINGDIHLLEVRSW
glycan array binding signal (z-score) [1]: -0.23
glycan array binding signal (z-score) [2]: 0.466
glycan array binding signal (z-score) [3]: -1.24
glycan array binding signal (z-score) [4]: 3.1
glycan array binding signal (z-score) [5]: 2.33
glycan array binding signal (z-score) [6]: -0.143
glycan array binding signal (z-score) [7]: 1.73
glycan array binding signal (z-score) [8]: 2.14
glycan array binding signal (z-score) [9]: 2.58
glycan array binding signal (z-score) [10]: 2.31
glycan array binding signal (z-score) [11]: -0.273
glycan array binding signal (z-score) [12]: -0.252
glycan array binding signal (z-score) [13]: -0.137
glycan array binding signal (z-score) [14]: -0.201
glycan array binding signal (z-score) [15]: 2.17
glycan array binding signal (z-score) [16]: -0.167
glycan array binding signal (z-score) [17]: -0.63
glycan array binding signal (z-score) [18]: 0.084
glycan array binding signal (z-score) [19]: -0.235
glycan array binding signal (z-score) [20]: -0.099
glycan array binding signal (z-score) [21]: 0.003
glycan array binding signal (z-score) [22]: -0.251
glycan array binding signal (z-score) [23]: 1.38
glycan array binding signal (z-score) [24]: 2.32
glycan array binding signal (z-score) [25]: -0.201
glycan array binding signal (z-score) [26]: -0.094
glycan array binding signal (z-score) [27]: -0.172
glycan array binding signal (z-score) [28]: -0.215
glycan array binding signal (z-score) [29]: -0.23
glycan array binding signal (z-score) [30]: 0.078
glycan array binding signal (z-score) [31]: -0.234
glycan array binding signal (z-score) [32]: -0.219
glycan array binding signal (z-score) [33]: -0.227
glycan array binding signal (z-score) [34]: -0.585
glycan array binding signal (z-score) [35]: 2.31
glycan array binding signal (z-score) [36]: -0.195
glycan array binding signal (z-score) [37]: -0.16
glycan array binding signal (z-score) [38]: 2.19
glycan array binding signal (z-score) [39]: -0.189
glycan array binding signal (z-score) [40]: -0.225
glycan array binding signal (z-score) [41]: -0.244
glycan array binding signal (z-score) [42]: -0.243
glycan array binding signal (z-score) [43]: -0.235
glycan array binding signal (z-score) [44]: -0.201
glycan array binding signal (z-score) [45]: -0.254
glycan array binding signal (z-score) [46]: 0.35
glycan array binding signal (z-score) [47]: -0.233
glycan array binding signal (z-score) [48]: -0.219
